Laboratory results from paper PMC8384837, “Expanding the binding specificity for RNA recognition by a PUF domain”.

Columns and labels:
Experiment in all cases: yeast three-hybrid, YBZ-1, SC-Leu-His + 0.5 mM 3-AT, 4 days
Details in all cases: tags: N-Gal4 AD-HA kept; label: inside an RPR1-promoter hybrid RNA with tandem MS2 sites; ssRNA
PUM1 PUF domain R7-RRT = PUM1 PUF domain R7-RRT (Homo sapiens, UniProt Q14671 828-1176, S1079R;N1080R;E1083T)
Summary of the method: (§1)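 Sequencing with Illumina followed PCR amplification of the repeat regions from transformants grown four days on SC-Leu (input) or SC-Leu-His + 0.5 mM 3-AT (selection). The transformants were strain YBZ-1 with a LexA–MS2 coat fusion and a HIS3 reporter, carrying Pumilio-1 PUF domain libraries and matching RNA elements. The interaction score is the log change in variant frequency from input to selection, computed in log2 with a pseudocount of 1 for absent variants.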

PUM1 PUF domain R5-RSG = PUM1 PUF domain R5-RSG (Homo sapiens, UniProt Q14671 828-1176, C1007R;R1008S;Q1011G)
Summary of the method: as §1

PUM1 PUF domain R7-GPR = PUM1 PUF domain R7-GPR (Homo sapiens, UniProt Q14671 828-1176, S1079G;N1080P;E1083R)
Summary of the method: as §1

PUM1 PUF domain R7-QRR = PUM1 PUF domain R7-QRR (Homo sapiens, UniProt Q14671 828-1176, S1079Q;N1080R;E1083R)
Summary of the method: as §1

PUM1 PUF domain R1-NFV = PUM1 PUF domain R1-NFV (Homo sapiens, UniProt Q14671 828-1176, S863N;R864F;Q867V)
Summary of the method: as §1

PUM1 PUF domain R1-AWR = PUM1 PUF domain R1-AWR (Homo sapiens, UniProt Q14671 828-1176, S863A;R864W;Q867R)
Summary of the method: as §1

PUM1 PUF domain R8-RFS = PUM1 PUF domain R8-RFS (Homo sapiens, UniProt Q14671 828-1176, N1122R;Y1123F;Q1126S)
Summary of the method: as §1

PUM1 PUF domain R3-IFL = PUM1 PUF domain R3-IFL (Homo sapiens, UniProt Q14671 828-1176, C935I;R936F;Q939L)
Summary of the method: as §1

PUM1 PUF domain R3-KSD = PUM1 PUF domain R3-KSD (Homo sapiens, UniProt Q14671 828-1176, C935K;R936S;Q939D)
Summary of the method: as §1

PUM1 PUF domain R6-QYG = target: T1, PUM1 PUF domain R6-QYG (Homo sapiens, UniProt Q14671 828-1176, N1043Q;Q1047G)
T1 sequence: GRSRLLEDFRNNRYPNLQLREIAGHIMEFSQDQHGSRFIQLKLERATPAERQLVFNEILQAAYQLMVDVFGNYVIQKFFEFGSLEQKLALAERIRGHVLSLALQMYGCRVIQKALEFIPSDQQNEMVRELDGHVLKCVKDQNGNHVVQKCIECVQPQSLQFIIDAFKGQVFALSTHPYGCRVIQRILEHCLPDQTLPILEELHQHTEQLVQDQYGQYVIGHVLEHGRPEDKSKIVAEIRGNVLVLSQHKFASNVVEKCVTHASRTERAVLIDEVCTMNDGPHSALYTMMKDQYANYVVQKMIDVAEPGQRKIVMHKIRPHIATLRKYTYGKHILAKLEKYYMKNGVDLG
Summary of the method: as §1

Q: With “GGCUAGAACUAGUGGAUCCCCCGGCGCCCGGCGGCUCGAGCCCGGGUAAGUUUAAAUAGUCUGCAUGCCGCCGGGCGCCAUGCCUGCAGGUCGACUCUAGAAAACAUG” as the sequence, how does the binding signal (PUM1 PUF domain R7-RRT) read?
A: 4.83 log2 enrichment (interaction score)

Q: Which binding signal (PUM1 PUF domain R5-RSG) does the source give for “GGCUAGAACUAGUGGAUCCCCCGGCGCCCGGCGGCUCGAGCCCGGGUAAGUGUUAAUAGUCUGCAUGCCGCCGGGCGCCAUGCCUGCAGGUCGACUCUAGAAAACAUG” here?
A: 2.84 log2 enrichment (interaction score)

Q: For “GGCUAGAACUAGUGGAUCCCCCGGCGCCCGGCGGCUCGAGCCCGGGUAAGUCUAAAUAGUCUGCAUGCCGCCGGGCGCCAUGCCUGCAGGUCGACUCUAGAAAACAUG”, which binding signal (PUM1 PUF domain R7-GPR) is on record?
A: 3.96 log2 enrichment (interaction score)

Q: And the binding signal (PUM1 PUF domain R7-RRT)?
A: 4.42 log2 enrichment (interaction score)

Q: What about the binding signal (PUM1 PUF domain R7-QRR) of the same sequence?
A: 3.77 log2 enrichment (interaction score)

Q: How did the binding signal (PUM1 PUF domain R1-NFV) turn out when “GGCUAGAACUAGUGGAUCCCCCGGCGCCCGGCGGCUCGAGCCCGGGUAAGUGUAAAUUGUCUGCAUGCCGCCGGGCGCCAUGCCUGCAGGUCGACUCUAGAAAACAUG” was run?
A: 5.68 log2 enrichment (interaction score)

Q: And the binding signal (PUM1 PUF domain R1-AWR)?
A: 1.06 log2 enrichment (interaction score)

Q: How did the binding signal (PUM1 PUF domain R5-RSG) turn out when “GGCUAGAACUAGUGGAUCCCCCGGCGCCCGGCGGCUCGAGCCCGGGUAAGUGUCAAUAGUCUGCAUGCCGCCGGGCGCCAUGCCUGCAGGUCGACUCUAGAAAACAUG” was run?
A: 3.08 log2 enrichment (interaction score)

Q: “GGCUAGAACUAGUGGAUCCCCCGGCGCCCGGCGGCUCGAGCCCGGGUAAGCGUAAAUAGUCUGCAUGCCGCCGGGCGCCAUGCCUGCAGGUCGACUCUAGAAAACAUG” was tested. Which binding signal (PUM1 PUF domain R8-RFS) did it give?
A: 5.73 log2 enrichment (interaction score)

Q: How did the binding signal (PUM1 PUF domain R3-IFL) turn out when “GGCUAGAACUAGUGGAUCCCCCGGCGCCCGGCGGCUCGAGCCCGGGUAAGUGUAAUUAGUCUGCAUGCCGCCGGGCGCCAUGCCUGCAGGUCGACUCUAGAAAACAUG” was run?
A: 3.79 log2 enrichment (interaction score)

Q: And the binding signal (PUM1 PUF domain R3-KSD)?
A: 2.88 log2 enrichment (interaction score)

Q: With “GGCUAGAACUAGUGGAUCCCCCGGCGCCCGGCGGCUCGAGCCCGGGUAAGUGUAAAUAGUCUGCAUGCCGCCGGGCGCCAUGCCUGCAGGUCGACUCUAGAAAACAUG” as the sequence, how does the binding signal (PUM1 PUF domain R8-RFS) read?
A: 6.27 log2 enrichment (interaction score)

Q: What about the binding signal (PUM1 PUF domain R6-QYG) of the same sequence?
A: 3.17 log2 enrichment (interaction score)

Q: How did the binding signal (PUM1 PUF domain R1-AWR) turn out when “GGCUAGAACUAGUGGAUCCCCCGGCGCCCGGCGGCUCGAGCCCGGGUAAGUGUAAAUCGUCUGCAUGCCGCCGGGCGCCAUGCCUGCAGGUCGACUCUAGAAAACAUG” was run?
A: 4.26 log2 enrichment (interaction score)
